A selection: hits, their analogues and other compounds. The true share with any hit is near 1.6%.
HTR5A ag: HTR5A agonists in luminescence cell assay, primary screen, counter-screen for OPRM1-OPRD1 heterodimer agonist project, full-deck HTS; activation, % at 9.3 µM; 340,000 tested, 0.61% active; 5-hydroxytryptamine receptor 5A (Homo sapiens), P47898; cell-based; in the data active = activation mostly above about 9.5%, no sharp cut-off; inactive = mostly below about 7.6%;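 also: 0% = cells with vehicle only and 100% = reference agonist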
m5-HT2A agonist: mouse Htr2a agonists via beta-arrestin recruitment, primary screen, cell-based, luminescence; CHO-K1 mHTR2A beta-arrestin complementation; percent of 30 µM serotonin response; AID 624169, 2012; 360,000 tested, 0.66% active; activation, % at 7.6 µM; 5-hydroxytryptamine receptor 2A (Mus musculus), P35363;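 active = activation above a run cutoff, the mean activation of all tested compounds plus 3 SD, cut at about 14% in these data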;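 also: 0% = plate median of compound wells and 100% = 30 µM serotonin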
Target sequence (P35363 whole entry, looked up): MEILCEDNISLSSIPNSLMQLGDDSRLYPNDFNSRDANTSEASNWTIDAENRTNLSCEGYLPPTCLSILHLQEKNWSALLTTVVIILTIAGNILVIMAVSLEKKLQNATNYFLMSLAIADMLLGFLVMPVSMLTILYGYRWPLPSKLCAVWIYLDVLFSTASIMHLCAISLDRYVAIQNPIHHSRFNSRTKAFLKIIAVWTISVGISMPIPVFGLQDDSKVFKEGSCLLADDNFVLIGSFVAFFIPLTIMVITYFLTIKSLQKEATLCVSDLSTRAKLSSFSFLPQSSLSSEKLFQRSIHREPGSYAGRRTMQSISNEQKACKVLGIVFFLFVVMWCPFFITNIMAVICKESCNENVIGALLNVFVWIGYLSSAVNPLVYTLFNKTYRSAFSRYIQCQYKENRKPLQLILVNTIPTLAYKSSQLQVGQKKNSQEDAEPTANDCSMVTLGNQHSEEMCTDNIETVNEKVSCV
OPRM1-OPRD1 inv: inverse agonists of MOR-DOR heterodimerization, primary screen, cell-based, luminescence | Mu-type opioid receptor (Homo sapiens) + Delta-type opioid receptor (Homo sapiens), … | cell-based MOR-DOR heterodimer luminescence, inverse agonism | inhibition, % at 9.3 µM | 340,000 tested, 0.21% active; in the data active = inhibition above about 22%, passing the limit was not always enough;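 also: 0% = cells with DMSO and 100% = wells without cells with DMSO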
HTR5A inv ag: HTR5A inverse agonists in luminescence cell assay, primary screen, counter-screen for OPRM1-OPRD1 heterodimer inverse agonist project, full-deck HTS. inhibition, % at 9.3 µM. 340,000 tested, 0.083% active. HTR5A cell line, inverse agonism. AID 504634, 2011. 5-hydroxytryptamine receptor 5A (Homo sapiens), P47898; in the data active = inhibition mostly above about 23%, no sharp cut-off; inactive = mostly below about 18%;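 also: 0% = cells with DMSO and 100% = no-cell wells with DMSO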
OPRM1-OPRD1 ag: agonists of OPRM1-OPRD1 heterodimerization, primary screen, cell-based, luminescence | activation, % at 9.3 µM | 340,000 tested, 0.3% active | cells | AID 504326, 2011 | Mu-type opioid receptor (Homo sapiens) + Delta-type opioid receptor (Homo sapiens), …; in the data active = activation above about 18%;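 also: 0% = vehicle-treated cells and 100% = reference agonist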
* hit, by the source's call.

For Cc1cccc(NC(=O)C2(C)CC3c4ccccc4C2c2ccccc23)c1 (stereo not drawn) the results were HTR5A ag 10.3*, m5-HT2A agonist 10.8, OPRM1-OPRD1 inv -72.8, HTR5A inv ag -37.4 and OPRM1-OPRD1 ag 13.6.
For C=CCNC(=S)N/N=C(\C)c1ccccn1 the results were HTR5A ag -5.4, m5-HT2A agonist -1.2, OPRM1-OPRD1 inv 34.6*, HTR5A inv ag 12.9 and OPRM1-OPRD1 ag -7.2.
`COc1ccc(CN(C(C)=O)c2cc(C)c([N+](=O)[O-])cc2OC)cc1OC` gave m5-HT2A agonist 3.2.
Screening O=C(NCCN1CCC(n2c(=O)[nH]c3ccccc32)CC1)C(c1ccccc1)c1ccccc1 returned m5-HT2A agonist -3.5.
Screening CCn1c(=O)c([N+](=O)[O-])c(Cl)c2ccccc21 returned HTR5A ag -7.5, m5-HT2A agonist -9.2, OPRM1-OPRD1 inv 34.7*, HTR5A inv ag 18.6 and OPRM1-OPRD1 ag -7.3.
Screening Fc1ccc(Br)cc1C1C=C(c2ccc(Br)s2)Nc2ncnn21 (stereo not drawn) returned HTR5A ag 17.2*, m5-HT2A agonist -1.5, OPRM1-OPRD1 inv 1.4, HTR5A inv ag 0.8 and OPRM1-OPRD1 ag -0.2.
For Nc1ccc2c(c1)C1(CCC2)NC(=O)NC1=O (stereo not drawn) the results were m5-HT2A agonist 0.7.
O=C(c1ccc2c3c(cccc13)CC2)C1CCCN(C(=O)c2ccc(=O)[nH]c2)C1 (stereo not drawn) was read as HTR5A ag 12.7*, m5-HT2A agonist 2.2, OPRM1-OPRD1 inv -5.7, HTR5A inv ag -34.9 and OPRM1-OPRD1 ag 1.2.
`CCCC(=O)Nc1nn(CC(C)C)c2nc3cc(C)ccc3cc12` gave HTR5A ag 0.7, m5-HT2A agonist -2.6, OPRM1-OPRD1 inv 10.0, HTR5A inv ag -2.5 and OPRM1-OPRD1 ag -2.1.
Screening Cc1ccc(CN2CCC2(C)C(=O)NC2CCc3ccccc32)cc1 (stereo not drawn) returned m5-HT2A agonist -2.8.
`c1ccc2c(c1)NC1(CCCCC1)n1c-2nc2ccccc21` gave HTR5A ag 13.7*, m5-HT2A agonist 9.4, OPRM1-OPRD1 inv -6.2, HTR5A inv ag 12.8 and OPRM1-OPRD1 ag 1.1.
`COc1cccc(-c2oc3c(c2C(=O)OCCN(C)C)C(O)CCC3)c1` (stereo not drawn) gave m5-HT2A agonist 1.3.
COc1cc(/C=C2\SC(=S)N(Nc3ncc(C(F)(F)F)cc3Cl)C2=O)ccc1O was read as HTR5A ag -9.2, m5-HT2A agonist -8.2, OPRM1-OPRD1 inv 5.5, HTR5A inv ag 40.8* and OPRM1-OPRD1 ag -0.9.
Cc1nc(C)c(C(=O)NNS(=O)(=O)c2ccccc2)s1 was read as HTR5A ag 10.1*, m5-HT2A agonist 8.1, OPRM1-OPRD1 inv 7.2, HTR5A inv ag -27.9 and OPRM1-OPRD1 ag -1.0.
O=C(CSc1ccccc1)Nc1nccs1 was read as HTR5A ag -1.0, m5-HT2A agonist 6.1, OPRM1-OPRD1 inv -11.0, HTR5A inv ag 3.0 and OPRM1-OPRD1 ag 1.5.
O=CC1=C(c2ccccc2)Oc2ccccc2O1 was read as HTR5A ag 11.3*, m5-HT2A agonist 6.7, OPRM1-OPRD1 inv -28.7, HTR5A inv ag -42.0 and OPRM1-OPRD1 ag 6.0.
Cc1cc(S(=O)(=O)Nc2ccc(C(=O)NC3CC3)cc2)ccc1F was read as m5-HT2A agonist 1.5.
COc1ccccc1C(CNC(=O)c1ccc(NS(=O)(=O)c2ccc(F)c(C)c2)cc1)N1CCCC1 (stereo not drawn) was read as HTR5A ag 3.9, m5-HT2A agonist -10.1, OPRM1-OPRD1 inv 7.9, HTR5A inv ag -7.5 and OPRM1-OPRD1 ag -1.2.
Screening CCOCCCNc1nc2c(C)cccn2c(=O)c1/C=C1\SC(=S)N(C(C)CC)C1=O (stereo not drawn) returned HTR5A ag 0.1, m5-HT2A agonist -5.1, OPRM1-OPRD1 inv -93.0, HTR5A inv ag -2.3 and OPRM1-OPRD1 ag 18.2*.
Screening Cc1ccc(C(=O)C(C)OC(=O)Cn2[nH]c(=O)c3ccccc3c2=O)cc1C (stereo not drawn) returned HTR5A ag 12.4*, m5-HT2A agonist -2.6, OPRM1-OPRD1 inv 16.2, HTR5A inv ag -45.3 and OPRM1-OPRD1 ag -2.8.
Screening Cc1nc2sc(C(=O)OC(C)C)c(N)c2c(C)c1C returned HTR5A ag 8.8*, m5-HT2A agonist -1.2, OPRM1-OPRD1 inv -0.6, HTR5A inv ag -24.9 and OPRM1-OPRD1 ag 0.1.
Cc1ccc(S(=O)(=O)C[C@@H]2OC[C@H](CO)N2S(=O)(=O)c2ccc(C)cc2)cc1 was read as m5-HT2A agonist 1.6.
For CC(C)[C@@H](NC(=O)OC(C)(C)C)c1cc(C(=O)c2c(-c3ccccc3)[nH]c3ccccc23)c(N)s1 the results were m5-HT2A agonist -5.7.
`Cc1cc(=O)[nH]c(SCC(=O)Nc2nnc(CC(C)C)s2)n1` gave HTR5A ag 1.9, m5-HT2A agonist -0.1, OPRM1-OPRD1 inv 14.5, HTR5A inv ag 6.3 and OPRM1-OPRD1 ag -3.5.
Screening CCC[C@@H]1C[C@@H](C(=O)NC(C(C)Cl)[C@H]2O[C@H](SC)[C@H](O)[C@@H](O)[C@H]2O)N(C)C1 (stereo partly drawn) returned HTR5A ag -0.9, m5-HT2A agonist 39.8*, OPRM1-OPRD1 inv 2.8, HTR5A inv ag 3.1 and OPRM1-OPRD1 ag -0.5.
Screening O=C1OC(C(Cl)(Cl)Cl)Nc2ccccc21 (stereo not drawn) returned m5-HT2A agonist -2.8.
For CCN(CCCNC(=O)C1CCN(S(=O)(=O)c2cnc[nH]2)CC1)c1cccc(C)c1 the results were HTR5A ag 10.7*, m5-HT2A agonist 0.8, OPRM1-OPRD1 inv -0.7, HTR5A inv ag -8.5 and OPRM1-OPRD1 ag 0.1.
Screening COC(=O)[C@@]1(Cc2ccc(OC)cc2)[C@H]2c3cc(C(=O)N(C)C)[nH]c3C[C@H]2CN1C(=O)c1ccccc1 returned HTR5A ag 13.8*, m5-HT2A agonist 0.8, OPRM1-OPRD1 inv 19.2, HTR5A inv ag -8.8 and OPRM1-OPRD1 ag -3.5.
`COc1cccc(N2CCN(C(=S)NCc3ccco3)CC2)c1` gave HTR5A ag 13.3*, m5-HT2A agonist -3.4, OPRM1-OPRD1 inv 9.2, HTR5A inv ag -25.3 and OPRM1-OPRD1 ag -2.0.
For OCCCN=c1cc(-c2ccccc2)oc2ccc(Cl)cc12 the results were HTR5A ag -2.3, m5-HT2A agonist -2.6, OPRM1-OPRD1 inv 12.3, HTR5A inv ag 12.1 and OPRM1-OPRD1 ag -2.2.
For COC(=O)c1ccc(/C=N/NC(=O)CC(=O)NC2CCCCC2)cc1 the results were HTR5A ag 0.8, m5-HT2A agonist 0.9, OPRM1-OPRD1 inv 24.6, HTR5A inv ag 6.7 and OPRM1-OPRD1 ag -5.2.

From PubChem
